The source of these data is article PMC5540273 (PLoS ONE, 2017).

Among the test systems are PRKCD; PRKCE; PRKCH; PRKCI; PRKCQ; PRKD1; PRKD2; PRKD3; PRKG1; PRKG2.
Holding throughout (conditions): concentration: 1 μM, replicates: in singlicate; n = 1
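Note: KINOMEscan kinase panel screen.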

Consider `Nc1n[nH]c2nnc(-c3ccccc3)cc12` [SB-517389], for which the “%Inh” value in the assay on PRKCD turned out to be 0%; in the assay on PRKCE it was 9%; with PRKCH, 23%; in the assay with PRKCI, 18%; in the assay with PRKCQ, 0%; in the assay with PRKD1, 0%. In addition, the “%Inh” value in the assay on PRKD2, in the assay with PRKD3, with PRKG1 and with PRKG2 was 0% in each case.
As for `Cc1ccc(NC(=O)c2cccc(C#N)c2)cc1-c1ccc(C(=O)Nc2ccncc2)cc1` [GSK1398463], the “%Inh” value is listed as 7% with PRKCD; 5% in the assay with PRKCE; 27% with PRKCH; 0% in the assay with PRKCI; 0% in the assay on PRKCQ; 0% in the assay with PRKD1. The “%Inh” value with PRKD2 turned out to be 12%; in the assay with PRKD3, 31%; with PRKG1, 2%; with PRKG2, 0%.
As to `O=C(NCCCN1CCCC1=O)c1cnc(NCc2cc(Cl)ccc2Cl)nc1NC1CCNCC1`, the “%Inh” value came out at 13% in the assay with PRKCD; 40% in the assay on PRKCE; 0% in the assay with PRKCH; 0% in the assay on PRKCI; 0% in the assay with PRKCQ; 3% with PRKD1. Further, the “%Inh” value in the assay on PRKD2 is reported as 0%; in the assay with PRKD3, 29%; in the assay on PRKG1, 0%; in the assay with PRKG2, 0%.
On to `COc1ccc(Nc2nccc(N3CCC(NC(=O)c4cccc(NC(C)=O)c4)C3)n2)cc1` (stereo not drawn) [GSK1379732], for which the “%Inh” value in the assay with PRKCD is reported as 8%; in the assay on PRKCE it was 16%; with PRKCH, 17%; in the assay on PRKCI, 5%; in the assay with PRKCQ it was 25%; with PRKD1, 13%. Further, the “%Inh” value in the assay on PRKD2 is on record as 20%; in the assay on PRKD3 it was 11%; with PRKG1, 2%; with PRKG2 it was 11%.
`CCn1c(-c2ccncc2)nc2cnccc21` [SB-735216]: the “%Inh” value with PRKCD is 0%; in the assay on PRKCE it was 37%; with PRKCH it was 12%; with PRKCI it was 46%; in the assay on PRKCQ, 8%; with PRKD1, 0%. Besides, the “%Inh” value turned out to be 4% in the assay with PRKD2, 0% with PRKD3, 2% in the assay on PRKG1 and 8% in the assay with PRKG2.
Consider `COc1ccc(NC(=O)c2ccc(-c3cc(-c4nnc(C)o4)ccc3C)cc2)cc1` [GW595885], for which the “%Inh” value with PRKCD is reported as 0%; in the assay on PRKCE it was 4%; in the assay with PRKCH, 8%; in the assay with PRKCI, 0%; in the assay on PRKCQ, 9%; in the assay on PRKD1, 2%. Further, the “%Inh” value in the assay with PRKD2 is recorded as 0%; in the assay on PRKD3, 0%; in the assay on PRKG1, 4%; in the assay on PRKG2, 0%.
On to `Clc1cccc(-c2nc(Nc3ccncc3)c3ccccc3n2)c1` [GW873004], for which the “%Inh” value with PRKCD worked out at 24%; with PRKCE, 16%; in the assay with PRKCH it was 50%; with PRKCI, 17%; in the assay on PRKCQ, 0%; with PRKD1, 47%. Moreover, the “%Inh” value is 45% in the assay on PRKD2, 44% with PRKD3, 16% with PRKG1 and 7% in the assay on PRKG2.
Turning to `Fc1ccc(-c2ncn(CCCNCc3ccccc3)c2-c2ccncc2)cc1`, the “%Inh” value in the assay on PRKCD is on record as 0%; with PRKCE it was 26%; in the assay on PRKCH it was 0%; with PRKCI, 0%; in the assay on PRKCQ, 30%; in the assay on PRKD1, 20%. In addition, the “%Inh” value in the assay on PRKD2 came to 0%; with PRKD3 it was 27%; in the assay with PRKG1, 7%; in the assay with PRKG2, 0%.
Turning to `N#Cc1ccc(Oc2ccc(Nc3ncnc4cc[nH]c34)cc2Cl)cc1`, the “%Inh” value stood at 0% in the assay with PRKCD; 0% in the assay on PRKCE; 22% with PRKCH; 12% in the assay on PRKCI; 19% in the assay with PRKCQ; 0% with PRKD1. The “%Inh” value worked out at 10% in the assay with PRKD2, 0% in the assay on PRKD3, 0% in the assay on PRKG1 and 30% in the assay on PRKG2.
For `Nc1nc(-c2ccccn2)c(-c2ccnc3ccccc23)s1` [GW548057], the “%Inh” value in the assay with PRKCD is 0%; in the assay with PRKCE, 26%; in the assay with PRKCH, 9%; with PRKCI, 26%; in the assay with PRKCQ it was 3%; with PRKD1, 36%. Further, the “%Inh” value in the assay on PRKD2 is on record as 25%; with PRKD3, 15%; in the assay on PRKG1 it was 17%; with PRKG2, 9%.
Consider `Oc1ccc2ncnc(Nc3ccc(OCc4ccccc4)cc3)c2c1` [GI262866], for which the “%Inh” value is recorded as 0% with PRKCD; 0% with PRKCE; 6% in the assay on PRKCH; 27% in the assay on PRKCI; 15% in the assay with PRKCQ; 0% in the assay on PRKD1. In addition, the “%Inh” value in the assay with PRKD2 was 0%; in the assay with PRKD3, 30%; in the assay on PRKG1, 0%; with PRKG2, 0%.
Consider `Cl.c1ccc(Cn2ncc3cc(Nc4ncnc5ccccc45)ccc32)cc1` [GW273749], for which the “%Inh” value in the assay on PRKCD, in the assay with PRKCE, with PRKCH, with PRKCI, in the assay with PRKCQ and with PRKD1 was 0% each time. For the same compound, the “%Inh” value in the assay with PRKD2 was 2%; with PRKD3, 22%; in the assay on PRKG1, 5%; in the assay with PRKG2, 0%.
As to `Cn1ccc2ncnc(Oc3ccc(NC(=O)Nc4cccnc4)c(Cl)c3)c21`, the “%Inh” value with PRKCD is given as 13%; with PRKCE it was 0%; in the assay on PRKCH, 6%; in the assay on PRKCI, 0%; with PRKCQ, 28%; with PRKD1 it was 0%. Also, the “%Inh” value in the assay on PRKD2 stood at 8%; in the assay with PRKD3 it was 0%; with PRKG1, 0%; with PRKG2, 0%.
`CNc1nccc(-c2c(-c3ccc(F)cc3)ncn2C2CCN(C)CC2)n1` [SB-222903]: the “%Inh” value in the assay with PRKCD stood at 10%; with PRKCE, 2%; in the assay with PRKCH it was 0%; in the assay on PRKCI it was 0%; in the assay on PRKCQ, 0%; in the assay on PRKD1, 0%. For the same compound, the “%Inh” value is recorded as 19% in the assay with PRKD2, 0% with PRKD3, 14% in the assay on PRKG1 and 0% in the assay on PRKG2.
Take `CSc1ccc(NC2=C(c3ccccc3Cl)C(=O)NC2=O)cc1` [SB-342411]: the “%Inh” value in the assay on PRKCD was 26%; in the assay with PRKCE, 0%; in the assay with PRKCH it was 7%; in the assay with PRKCI, 0%; in the assay on PRKCQ, 0%; with PRKD1 it was 5%. Further, the “%Inh” value in the assay on PRKD2 amounted to 2%; in the assay with PRKD3, 28%; in the assay with PRKG1 it was 0%; with PRKG2 it was 13%.
Regarding `COC(=O)c1c(-c2ccccc2)c2cc(Cl)ccc2c(=O)n1Cc1ccc(S(C)(=O)=O)cc1`, the “%Inh” value with PRKCD is listed as 0%; in the assay on PRKCE, 0%; in the assay on PRKCH it was 0%; in the assay with PRKCI, 8%; in the assay with PRKCQ, 19%; in the assay on PRKD1 it was 33%. For the same compound, the “%Inh” value in the assay with PRKD2 is recorded as 0%; with PRKD3, 0%; in the assay on PRKG1 it was 0%; in the assay on PRKG2 it was 12%.
Take `Cc1ccc(C)c(NC(=O)NCCNc2ccnc(Nc3ccc(F)cc3)n2)c1` [GSK1379878]: the “%Inh” value stood at 0% in the assay with PRKCD; 0% in the assay on PRKCE; 0% in the assay with PRKCH; 0% with PRKCI; 0% in the assay on PRKCQ; 1% in the assay on PRKD1. In addition, the “%Inh” value with PRKD2, in the assay with PRKD3, in the assay with PRKG1 and in the assay on PRKG2 was 0% throughout.
Regarding `Cl.c1ccc(Cn2ccc3cc(Nc4ncnc5ccccc45)ccc32)cc1` [GW275568], the “%Inh” value in the assay on PRKCD worked out at 0%; in the assay on PRKCE, 8%; in the assay on PRKCH, 0%; in the assay with PRKCI, 31%; in the assay with PRKCQ it was 11%; with PRKD1, 0%. The “%Inh” value in the assay on PRKD2 stood at 18%; with PRKD3 it was 13%; in the assay on PRKG1 it was 0%; in the assay on PRKG2, 28%.
On to `OCCOCCn1ccc2ncnc(Nc3ccc(Oc4cccc(Cl)c4)c(Cl)c3)c21`, for which the “%Inh” value in the assay with PRKCD is 28%; with PRKCE it was 2%; in the assay on PRKCH it was 0%; in the assay with PRKCI, 0%; in the assay with PRKCQ, 0%; with PRKD1 it was 0%. Further, the “%Inh” value was found to be 0% in the assay on PRKD2, 0% in the assay on PRKD3, 4% with PRKG1 and 0% with PRKG2.
With `CCc1nc(-c2cccc(N(C)S(=O)(=O)c3ccccc3)c2)c(-c2ccnc(Nc3ccc(N4CCN(C(C)=O)CC4)nc3)n2)s1` [GSK1645895], the “%Inh” value with PRKCD came to 0%; with PRKCE it was 0%; in the assay with PRKCH, 0%; in the assay with PRKCI, 0%; with PRKCQ, 15%; with PRKD1 it was 3%. The “%Inh” value in the assay with PRKD2 is 12%; in the assay on PRKD3, 9%; in the assay on PRKG1 it was 0%; in the assay on PRKG2, 0%.
On to `CS(=O)(=O)CCNCc1ccc(-c2ccc3ncnc(Nc4ccc(OCc5ccccc5)c(Cl)c4)c3c2)o1.Cl` [GW574783], for which the “%Inh” value is given as 0% in the assay with PRKCD; 10% with PRKCE; 27% in the assay on PRKCH; 13% in the assay with PRKCI; 20% with PRKCQ; 4% in the assay with PRKD1. Further, the “%Inh” value in the assay on PRKD2 is 12%; in the assay with PRKD3, 0%; in the assay with PRKG1, 0%; with PRKG2, 0%.
